Inconclusive results are not listed. The source made the active and inactive calls. Unless noted, calls come from the whole dose curve.
Columns and labels:
[1] = Nuclear factor erythroid 2-related factor 2/antioxidant responsive element (Nrf2/ARE) small molecule agonists: qHTS cell viability counter screen in human keratinocytes (AID 1919968; active = well fitted curve in the direction sought with a large enough effect in the repeat runs; an effect the other way counts as inactive or inconclusive; note: nearly all actives have a fitted effect of over 55% in size)
Outline: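 Viability counter-screen: KeratinoSens reporter cells, DMSO-delivered compounds, 23 h at 37 C, CellTiter-Fluor fluorescence.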

[2] = Nuclear factor erythroid 2-related factor 2/antioxidant responsive element (Nrf2/ARE) small molecule agonists: luciferase reporter gene qHTS assay in human keratinocytes (AID 1919969); note: nearly all actives have a fitted effect of over 35% in size
[3] = biological target: Gonadotropin-releasing hormone receptor (Homo sapiens) (UniProt P30968); assay: Human gonadotropin-releasing hormone receptor (GnRHR) small molecule agonists, calcium flux assay in GnRHR-HEK293 cells (AID 1920063); note: nearly all actives have a fitted effect of over 35% in size
Outline: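 Tox21-format agonist screen using human GnRHR-expressing HEK293 cells and a fluorescent calcium dye; kinetic 3-min fluorescence reading after compound addition, 15-point concentration series run in triplicate.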

[4] = biological target: KiSS-1 receptor (Homo sapiens) (UniProt Q969F8); assay: Human kisspeptin (KISS1R) small molecule agonists, calcium flux assay in KISS1R-HEK293 cells (AID 1920064; active = well fitted curve in the direction sought with a large enough effect in the repeat runs; an effect the other way counts as inactive or inconclusive)
Outline: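 Intracellular calcium mobilization in KISS1R-HEK293 cells was recorded by fluorescence (Ex/Em 480/540) for 3 min following compound addition to cells pre-loaded 1 h with calcium dye.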

[5] = G protein-coupled receptor (GPCR) small molecule agonists, calcium flux assay: HEK293 wild type cell line counter screen (AID 1920065)
Outline: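 In this agonist-mode screen, ATP is the positive control and DMSO the vehicle. Cells grow 18 h before a 1 h dye incubation at 37 C; signal is taken at Ex/Em 480/540 over 3 min.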

[6] = p53 small molecule agonists, cell-based qHTS assay with human liver microsomes (AID 1963577)
Outline: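 Compounds act here after metabolic activation: human liver microsomes and NADPH, both at 0.5 mg/mL final, were co-added to p53RE-bla cells. Incubation ran 16 h at 37 C, followed by LiveBLAzer detection.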

[7] = p53 small molecule agonists, cell-based qHTS assay with rat liver microsomes (AID 1963578)
Outline: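 Read-out is beta-lactamase reporter fluorescence (LiveBLAzer, 2 h, room temperature, dark) in p53RE-bla cells treated 16 h at 37 C with compound, rat liver microsomes and NADPH, both 0.5 mg/mL final.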

[8] = p53 small molecule agonists, cell-based qHTS assay with human liver microsomes: qHTS cell viability counter screen (AID 1963579); note: nearly all actives have a fitted effect of over 45% in size
Outline: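 Cells carrying the p53 response-element beta-lactamase reporter are treated for 16 h at 37 C with test compounds in the presence of human liver microsomes and NADPH (both 0.5 mg/mL final); ATP-based CellTiter-Glo luminescence then reports viability.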

[9] = p53 small molecule agonists, cell-based qHTS assay with rat liver microsomes: qHTS cell viability counter screen (AID 1963580); note: nearly all actives have a fitted effect of over 45% in size
Outline: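 Intracellular ATP, by CellTiter-Glo luminescence, defines viability. HCT-116 p53RE-bla cells, 4,000 per well, were compound-treated in the presence of rat liver microsomes and NADPH for 16 h at 37 C.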

[10] = p53 small molecule agonists, cell-based qHTS assay: qHTS cell viability counter screen (AID 1963581); note: nearly all actives have a fitted effect of over 45% in size
Outline: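 Compounds are pinned onto HCT-116 p53RE-bla cells and left 16 h at 37 C. Following the reporter FRET read, ATP is quantified by CellTiter-Glo luminescence after 30 min at room temperature.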

[11] = p53 small molecule agonists, cell-based qHTS assay (AID 1963582; active = well fitted activation curve with a large enough effect in the signal ratio in the repeat runs, not every such curve was filed as active; the % refers to the signal ratio)
Outline: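 Agonist activity was scored from beta-lactamase FRET fluorescence in p53RE-bla cells treated 16 h at 37 C with compounds in DMSO, substrate incubation being 2 h at room temperature.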

[12] = biological target: 5-hydroxytryptamine receptor 2A (Homo sapiens) (UniProt P28223); assay: 5-hydroxytryptamine receptor 2A (HTR2A) small molecule antagonists, cell-based qHTS assay (AID 1963586); note: nearly all actives have a fitted effect of over 45% in size
Outline: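 Antagonist-mode intracellular calcium assay: DOI (4 nM) added after 5 min compound pre-incubation at room temperature to dye-loaded HTR2A-CHO cells. Fluorescence followed for 3 min, sampled every second.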

[13] = biological target: 5-hydroxytryptamine receptor 2A (Homo sapiens) (UniProt P28223); assay: 5-hydroxytryptamine receptor 2A (HTR2A) small molecule agonists, cell-based qHTS assay (AID 1963587); note: nearly all actives have a fitted effect of over 30% in size
Outline: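 Kinetic calcium-flux fluorescence (2 min, 1 sec intervals) after compound addition in agonist mode. HTR2A-CHO cells were cultured 18 h, then dye-loaded 1 h at 37 C.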

[14] = biological target: Muscarinic acetylcholine receptor M1 (Homo sapiens) (UniProt P11229); assay: Cholinergic receptor muscarinic 1 (CHRM1) small molecule antagonists, cell-based qHTS assay (AID 1963588); note: nearly all actives have a fitted effect of over 40% in size
Outline: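 CHRM1-CHO calcium-flux assay, antagonist mode. Cells were seeded 18 h, dye-loaded 1 h at 37 C and given compound for 5 min at RT, then acetylcholine was added at 50nM. FDSS fluorescence was read 3 min; 15 concentrations, three runs.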

[15] = biological target: Muscarinic acetylcholine receptor M1 (Homo sapiens) (UniProt P11229); assay: Cholinergic receptor muscarinic 1 (CHRM1) small molecule agonists, cell-based qHTS assay (AID 1963589); note: nearly all actives have a fitted effect of over 35% in size
Outline: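 Stable CHRM1-CHO cells (human receptor) were incubated 18 h, dye-loaded for 1 h at 37 C and exposed to test compounds for agonist activity, with calcium-dependent fluorescence followed kinetically.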

[16] = cAMP Responsive Elements (CRE) small molecule agonists, cell-based qHTS assay (AID 1963590)
Outline: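 FRET-based beta-lactamase readout (LiveBLAzer B/G, 2 h RT) quantified CRE activation in HEK 293T CRE-bla cells after 3 h treatment with DMSO-dissolved compounds.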

[17] = cAMP Responsive Elements (CRE) small molecule antagonists, cell-based qHTS assay (AID 1963591; active = well fitted inhibition curve with a large enough effect in the signal ratio in the repeat runs, not every such curve was filed as active; the % refers to the signal ratio)
Outline: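 qHTS in CRE-bla HEK 293T cells: compound in DMSO, then 0.25 uM NKH477 (final), 3 h at 37 °C/5% CO2; beta-lactamase FRET read-out after 2 h substrate incubation.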

[18] = biological target: Beta-2 adrenergic receptor (Homo sapiens) (UniProt P07550); assay: Adrenergic beta2 receptor (ADRB2) small molecule antagonists, cell-based qHTS assay (AID 1963592); note: series mostly up to about 92 µM; nearly all actives have a fitted effect of over 50% in size
Outline: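 Cells (CHO, stable ADRB2 overexpression) incubated 18-20hr at 37C; compounds added from DMSO; agonist mix (1nM isoproterenol, 100uM IBMX, 25uM Ro-20-1724) added; 0.5hr RT; d2-cAMP and anti-cAMP-cryptate added; 1hr RT; 665/615 nm read.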

[19] = biological target: D(2) dopamine receptor (Homo sapiens) (UniProt P14416); assay: Dopamine D2 receptor (DRD2) small molecule agonists, cell-based qHTS assay (AID 1963594); note: nearly all actives have a fitted effect of over 35% in size
Outline: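 cAMP accumulation in DRD2-HEK293 cells measured by HTRF after 1 h detection; compounds added 10 min before NKH477 (200nM […]) forskolin-analogue stimulation, 30 min at room temperature, with Ro20-1724 present at 0.1 mM final.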

[20] = biological target: D(2) dopamine receptor (Homo sapiens) (UniProt P14416); assay: Dopamine D2 receptor (DRD2) small molecule antagonists, cell-based qHTS assay (AID 1963595; active = well fitted inhibition curve with a large enough effect in the signal ratio in the repeat runs, with a control signal flat; the % refers to the signal ratio)
Outline: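 Antagonism was scored as restored cAMP in HEK293-DRD2 cells. These cells were stimulated with 200 nM NKH477 and 12 nM quinpirole for 30 min at room temperature, in the presence of 0.1 mM Ro20-1724.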

Measured: Potency

Chain of 5-hydroxytryptamine receptor 2A (Homo sapiens) (P28223 whole entry, looked up): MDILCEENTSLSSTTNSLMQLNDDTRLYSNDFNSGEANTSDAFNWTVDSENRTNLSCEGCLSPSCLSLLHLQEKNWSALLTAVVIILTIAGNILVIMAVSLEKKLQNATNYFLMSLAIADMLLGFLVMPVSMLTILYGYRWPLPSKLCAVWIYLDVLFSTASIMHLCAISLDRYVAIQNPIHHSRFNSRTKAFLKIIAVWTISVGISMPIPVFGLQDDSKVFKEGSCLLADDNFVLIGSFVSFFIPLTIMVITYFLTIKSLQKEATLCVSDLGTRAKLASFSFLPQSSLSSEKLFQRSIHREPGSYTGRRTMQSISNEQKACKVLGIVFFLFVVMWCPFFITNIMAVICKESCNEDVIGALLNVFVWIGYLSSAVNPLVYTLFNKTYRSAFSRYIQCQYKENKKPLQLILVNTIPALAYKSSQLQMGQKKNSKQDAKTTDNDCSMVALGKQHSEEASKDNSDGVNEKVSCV
Chain of KiSS-1 receptor (Homo sapiens) (Q969F8 whole entry, looked up): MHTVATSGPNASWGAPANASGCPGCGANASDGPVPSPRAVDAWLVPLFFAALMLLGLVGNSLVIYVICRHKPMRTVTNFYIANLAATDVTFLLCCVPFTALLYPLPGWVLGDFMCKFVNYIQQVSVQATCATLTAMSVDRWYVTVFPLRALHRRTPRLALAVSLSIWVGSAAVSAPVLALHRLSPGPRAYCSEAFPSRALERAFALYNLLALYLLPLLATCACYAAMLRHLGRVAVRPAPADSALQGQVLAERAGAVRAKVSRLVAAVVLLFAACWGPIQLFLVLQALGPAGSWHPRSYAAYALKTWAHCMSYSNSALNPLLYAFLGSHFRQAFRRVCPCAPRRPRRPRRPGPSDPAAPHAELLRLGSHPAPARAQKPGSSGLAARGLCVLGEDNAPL
Chain of D(2) dopamine receptor (Homo sapiens) (P14416 whole entry, looked up): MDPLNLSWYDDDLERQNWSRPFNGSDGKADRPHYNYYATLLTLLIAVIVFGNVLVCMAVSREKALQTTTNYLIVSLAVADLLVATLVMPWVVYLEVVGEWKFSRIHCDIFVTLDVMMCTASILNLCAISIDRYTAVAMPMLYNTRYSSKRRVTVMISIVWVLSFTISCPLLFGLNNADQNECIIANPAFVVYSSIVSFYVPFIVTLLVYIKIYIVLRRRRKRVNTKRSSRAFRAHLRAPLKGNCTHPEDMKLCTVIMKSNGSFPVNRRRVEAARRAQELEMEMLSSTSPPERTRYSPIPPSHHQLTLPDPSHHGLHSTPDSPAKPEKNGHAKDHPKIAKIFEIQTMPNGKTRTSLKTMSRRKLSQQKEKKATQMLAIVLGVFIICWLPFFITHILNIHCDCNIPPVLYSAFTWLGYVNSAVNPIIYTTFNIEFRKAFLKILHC
Chain of Muscarinic acetylcholine receptor M1 (Homo sapiens) (P11229 whole entry, looked up): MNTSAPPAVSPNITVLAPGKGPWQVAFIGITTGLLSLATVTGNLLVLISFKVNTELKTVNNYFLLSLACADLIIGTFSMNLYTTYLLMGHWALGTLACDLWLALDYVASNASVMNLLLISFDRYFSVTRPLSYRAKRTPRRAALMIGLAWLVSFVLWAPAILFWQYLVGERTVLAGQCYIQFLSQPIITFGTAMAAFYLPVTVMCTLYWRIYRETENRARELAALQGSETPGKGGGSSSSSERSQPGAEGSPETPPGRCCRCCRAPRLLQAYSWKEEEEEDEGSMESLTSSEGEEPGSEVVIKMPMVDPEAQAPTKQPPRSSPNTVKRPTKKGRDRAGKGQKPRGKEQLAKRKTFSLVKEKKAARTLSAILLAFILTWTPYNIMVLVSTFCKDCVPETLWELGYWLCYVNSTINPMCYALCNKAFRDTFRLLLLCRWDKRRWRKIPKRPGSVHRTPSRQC
Chain of Gonadotropin-releasing hormone receptor (Homo sapiens) (P30968 whole entry, looked up): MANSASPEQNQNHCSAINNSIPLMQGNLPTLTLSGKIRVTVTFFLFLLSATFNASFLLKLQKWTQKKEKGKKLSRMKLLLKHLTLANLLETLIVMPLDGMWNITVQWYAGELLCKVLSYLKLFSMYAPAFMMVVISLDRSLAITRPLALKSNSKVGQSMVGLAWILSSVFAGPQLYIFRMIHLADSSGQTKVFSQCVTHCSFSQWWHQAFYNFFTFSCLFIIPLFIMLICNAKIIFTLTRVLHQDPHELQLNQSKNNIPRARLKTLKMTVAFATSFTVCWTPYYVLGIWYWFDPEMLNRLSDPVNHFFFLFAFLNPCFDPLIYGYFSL
Chain of Beta-2 adrenergic receptor (Homo sapiens) (P07550 whole entry, looked up): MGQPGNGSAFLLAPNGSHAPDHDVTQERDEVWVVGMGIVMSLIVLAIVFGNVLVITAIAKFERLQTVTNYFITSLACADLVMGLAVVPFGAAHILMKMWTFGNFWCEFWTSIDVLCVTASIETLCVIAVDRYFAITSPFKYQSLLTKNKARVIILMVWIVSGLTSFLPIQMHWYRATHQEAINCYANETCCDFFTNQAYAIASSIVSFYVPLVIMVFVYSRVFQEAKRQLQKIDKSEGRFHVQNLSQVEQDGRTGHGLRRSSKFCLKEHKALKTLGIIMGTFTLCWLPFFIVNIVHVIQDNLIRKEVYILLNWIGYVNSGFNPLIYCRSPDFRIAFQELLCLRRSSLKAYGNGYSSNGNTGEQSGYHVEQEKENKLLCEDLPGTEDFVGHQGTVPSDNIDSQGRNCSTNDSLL

CC(CCO)CC(C)(C)C (centres undefined)
inactive: all assays above

Oc1cccc(O)c1
inactive: all assays above

CCCCOCCO
inactive: all assays above

COCCOC(=O)c1ccccc1C(=O)OCCOC
inactive: all assays above

COC(=O)C1CCC(C(=O)OC)CC1 (centres undefined)
inactive: all assays above

CN(C)C
not listed: [20]
inactive: all other assays above

CC(=O)Oc1c(C)c(C)c2c(c1C)CC[C@@](C)(CCC[C@H](C)CCC[C@H](C)CCCC(C)C)O2
inactive: all assays above

From PubChem BioAssay (Tox21)
